# DT40 TDP1 no CPT: qHTS for Inhibitors of human tyrosyl-DNA phosphodiesterase 1 (TDP1): qHTS in cells in absence of CPT; Potency, µM (series often up to 46.2 µM), inactives show top-dose activity change, negative = growth inhibition, hits mostly inhibitors; 15% of 420,000 active; DT40 Tdp1-/- hTDP1 cells, no CPT, ATP luminescence, 48 h; note: potency is the fitted concentration of half-maximal effect; nearly all actives have a fitted effect of over 55% in size
#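 A cellular qHTS used chicken DT40 cells lacking endogenous Tdp1 but carrying stably transfected human TDP1. Compounds were applied without camptothecin, and cell growth kinetics were judged by ATP-dependent luminescence after ≥48 hr.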
# ALOX12 inh: Primary qHTS assay for inhibitors of human arachidonate 12S-lipoxygenase (ALOX12): Round 2. AID 1671190, 2021. Potency, µM (series often up to 108 µM), for the others: top-dose activity change, negative = inhibition, usual class: inhibitors. 1.1% of 580,000 active. purified 12hLO, xylenol orange hydroperoxide absorbance; note: potency is the fitted concentration of half-maximal effect
# Target sequence (P18054 whole entry, looked up): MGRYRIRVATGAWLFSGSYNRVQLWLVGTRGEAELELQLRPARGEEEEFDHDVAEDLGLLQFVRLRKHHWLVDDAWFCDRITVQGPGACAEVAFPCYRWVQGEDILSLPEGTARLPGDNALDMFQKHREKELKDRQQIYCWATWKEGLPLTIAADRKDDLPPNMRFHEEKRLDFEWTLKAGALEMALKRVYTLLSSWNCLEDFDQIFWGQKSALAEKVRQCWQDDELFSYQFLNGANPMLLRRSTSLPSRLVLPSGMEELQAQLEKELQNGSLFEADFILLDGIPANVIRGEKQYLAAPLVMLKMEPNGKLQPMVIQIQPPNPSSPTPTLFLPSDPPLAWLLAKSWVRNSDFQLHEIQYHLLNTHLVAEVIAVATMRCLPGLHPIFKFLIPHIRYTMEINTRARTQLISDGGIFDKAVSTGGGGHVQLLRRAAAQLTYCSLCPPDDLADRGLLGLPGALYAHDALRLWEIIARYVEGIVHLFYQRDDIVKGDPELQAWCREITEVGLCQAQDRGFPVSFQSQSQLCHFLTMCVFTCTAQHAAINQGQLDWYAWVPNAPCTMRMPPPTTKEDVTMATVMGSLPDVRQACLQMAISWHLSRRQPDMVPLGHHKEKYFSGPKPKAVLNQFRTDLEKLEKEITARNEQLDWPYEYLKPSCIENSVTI
#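 Hydroperoxide product was detected by ferrous iron/xylenol orange as the 573 to 405 nm absorbance ratio. Arachidonic acid at 40 uM (final) was turned over for 30 min at room temperature by 150 nM human 12hLO, pH 7.0 Hepes buffer, after 15 min compound preincubation.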
# TDP1 cell CPT: qHTS for Inhibitors of human tyrosyl-DNA phosphodiesterase 1 (TDP1): qHTS in cells in presence of CPT; chicken DT40 Tdp1-/-;hTDP1 cells + 20 nM CPT, ATP luminescence, 48 h; Potency, µM (highest dose often 46.2 µM), for the others: at the top dose activity change, negative = growth inhibition, usual class: inhibitors; 12% of 420,000 active; AID 686979, 2013; note: potency is the fitted concentration of half-maximal effect; nearly all actives have a fitted effect of over 55% in size
#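 Chicken DT40 Tdp1-/- cells stably complemented with human TDP1 were seeded at 400 cells/well in medium containing 20 nM camptothecin, exposed to pin-transferred compounds, and grown at 37 °C for at least 48 hr. Viability was read as ATP luminescence.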
# IL1B secr inh: qHTS for Inhibitors of Inflammasome Signaling: IL-1-beta AlphaLISA Primary Screen. THP-1 LPS/ATP IL-1B secretion, AlphaLISA, 16 h; stronger effect = lower value. 4.7% of 360,000 active. AID 743279, 2014. activity change, % at 57.5 µM; in the data active = activity change below about -50%; inconclusive = mostly about -30% to -49%
#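 Secreted IL-1B measured by AlphaLISA bead assay after 16 h compound exposure of THP-1 cells; compounds (final up to 57.5 uM) added 1 h before LPS (250 ng/mL) and ATP (1.25 mM) stimulation; lower signal means less secretion.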
# HT1080 IDH1KD tx: qHTS for induction of synthetic lethality in tumor cells producing 2HG: qHTS for the HT-1080-IDH1KD cell line; 2% of 360,000 active; Potency, µM (titrated, usually from 46.1 µM), for inactives: at the highest dose activity, negative = toxicity, usual class: cytotoxic; AID 686971, 2013; HT-1080 IDH1 knockdown viability, ATP luminescence, 48 h;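 note: potency is the fitted concentration of half-maximal effect; 0% = DMSO wells and -100% = cell-free medium wells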
#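 HT-1080-IDH1KD cells (IDH1 knocked down), 750/well in RPMI with 5% FBS, treated with compound 48 h at 37 degrees C. Viability by CellTiter-Glo luminescence, normalised to DMSO and no-cell wells; concentration-response curves classed.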
# HT1080-NT tox: qHTS for induction of synthetic lethality in tumor cells producing 2HG: qHTS for the HT-1080-NT fibrosarcoma cell line | Potency, µM (doses to about 46.1 µM), inactives show top-dose activity, negative = less viability, most hits filed as cytotoxic | 1.6% of 360,000 active | HT-1080-NT fibrosarcoma viability, CellTiter-Glo ATP luminescence, 48 h;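 note: NT is the 2HG producing partner of a matched IDH1 knockdown line; potency is the fitted concentration of half-maximal effect; 0% = DMSO-treated cells and -100% = media-only wells without cells; nearly all actives have a fitted effect of over 55% in size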
#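 Compounds were tested in concentration-response format on HT-1080-NT cells for 48 hours at 37 degrees C. Cell viability came from CellTiter-Glo luminescence; curves were classified by r2, response magnitude and activity.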
# * = called active by the depositor; ? = inconclusive; nt = not tested or not shown; [ ] = remark or other dose. Shown is part of a subset that was picked to be rich in hits. Unless noted, calls come from the whole dose curve; as a rule, active = well fitted curve in the direction sought with a large enough effect; inconclusive = small, poorly fitted or top-dose-only effect, or another doubt; inactive = no such curve, though single readings can be large; an effect the other way counts as inactive or inconclusive. Unless noted, % is set by controls: 0 for no effect and ±100 for the full control effect.
SMILES,DT40 TDP1 no CPT,ALOX12 inh,TDP1 cell CPT,IL1B secr inh,HT1080 IDH1KD tx,HT1080-NT tox
NC(=O)c1nnn(Cc2cc(Cl)c(C(=O)c3ccc(Cl)cc3)c(Cl)c2)c1N,16µM*,?,4.6µM*,0,4.1µM*,9.2µM*
COc1ccc(CN2CC(=O)N(c3cc(Cl)ccc3OC)C2=S)cc1OC,?,-3%,?,3,-10%,-20%
O=C(Nc1c(C(=O)Nc2ccc(F)cc2)oc2ccccc12)c1ccccc1F,21µM*,0%,?,nt,nt,nt
Cc1ccc(-n2cc(CN3CCN(c4ccccn4)CC3)c(-c3ccc(F)cc3)n2)cc1,16µM*,6%,4%,?,?,10%
COc1ccc(C2N(c3ccc(Cl)cc3)N=C(C(C)=O)N(C)N2C(C)=O)cc1 (stereo unspecified),?,-59%,-14%,-58*,?,?
COc1ccc(CC(N)c2csc(NC(=O)Nc3ccccc3Cc3ccccc3)n2)cc1 (stereo unspecified),16µM*,?,21µM*,-52*,?,?
COc1cccc(NC(=O)[C@H](C(C)C)n2nnc3ccccc3c2=O)c1,nt,-4%,nt,nt,nt,nt
Cc1nncn1C1CCN(S(=O)(=O)c2cc(F)cc(F)c2)CC1,nt,41%,nt,nt,nt,nt
CC(N)c1ccc(NS(C)(=O)=O)cc1 (stereo unspecified),nt,7%,nt,nt,nt,nt
COc1ccc(C2CC(=O)Nc3ccsc32)cc1OCC(N)=O (stereo unspecified),nt,3%,nt,nt,nt,nt
CC1=C(C(=O)OC(C)C)C(c2ccc(F)cc2)NC(=O)N1c1ccc2c(c1)OCO2 (stereo unspecified),nt,-14%,nt,nt,nt,nt
CN(c1ccc(Cl)cc1)c1cc(=O)n(C)c2ccccc12,?,?,13µM*,2,?,?
O=C1c2cc(Cl)ccc2OC2(CCNCC2)C12CC(c1ccccc1)=NO2 (stereo unspecified),16µM*,-4%,21µM*,?,-2%,-11%
CC(=O)C1=CCC(c2ccc(C(C)C)cc2)N(S(=O)(=O)c2ccc(C)cc2)C1 (stereo unspecified),?,-2%,-102%,?,?,?
COc1ccc(/C=C/C(=O)Nc2cc(C)nn2-c2nc3ccccc3[nH]2)cc1,18µM*,1%,?,-6,-6%,-8%
Cc1cccc(NC(=O)CN2CCN(Cc3csc(-c4ccccc4)n3)CC2)c1C,nt,-15%,nt,nt,nt,nt
CCCC(=O)Nc1c(C(=O)OCC)[nH]c2ccccc12,1.8µM*,-6%,-21%,-54*,-4%,?
CC1C/C(=N\NC(=S)NC(C)C)CC(C)(C)C1 (stereo unspecified),18µM*,?,10µM*,59,8%,16%
Cc1ccc2[nH]cc(C(c3ccccc3)c3ccc(C)s3)c2c1 (stereo unspecified),18µM*,?,?,nt,nt,nt
Cc1ccccc1S(=O)(=O)N1CCCC(CCC(=O)NCCCn2cccn2)C1 (stereo unspecified),nt,49%,nt,nt,nt,nt
O=C(NNc1ccccc1[N+](=O)[O-])Nc1ccccc1,?,-28%,15µM*,0,-2%,1%
COC(=O)c1ccccc1NC(=O)c1ccccc1OC,-25%,-17%,-8%,0,-3%,-6%
O=C(N/N=C(\Cc1ncc[nH]1)c1ccccc1)c1ccccc1,nt,-2%,nt,nt,nt,nt
CCC(=O)N1CCCc2cc(S(=O)(=O)N3CCC(C(=O)NC4CCCCC4)CC3)ccc21,-20%,-14%,-3%,nt,nt,nt
Cc1ccc(C2=C(O)c3ccccc3C(=O)C2=O)cc1,-11%,?,-29%,11,-20%,0%
SMILES,DT40 TDP1 no CPT,ALOX12 inh,TDP1 cell CPT,IL1B secr inh,HT1080 IDH1KD tx,HT1080-NT tox
CCOC(=O)c1sc(-c2ccccc2)cc1NC(=O)Nc1ccc([N+](=O)[O-])cc1,21µM*,-12%,?,15,12%,2%
O=C1NC[C@H](Cc2ccccc2)N(C[C@H]2CCCN2C[C@H](Cc2ccc(O)cc2)N2C[C@H](Cc3ccc(O)cc3)N(CC3CCCCCC3)C(=O)C2=O)C1=O,?,16µM*,?,?,?,?
c1ccc(-c2nc(CSc3nnnn3C3CCCC3)co2)cc1,nt,-16%,nt,nt,nt,nt
CC(NC(=O)CSc1ccccc1F)c1nc2ccccc2[nH]1 (stereo unspecified),nt,-25%,nt,nt,nt,nt
Cc1noc2ncnc(N3CCCC(C(=O)Nc4cc(F)ccc4F)C3)c12 (stereo unspecified),12µM*,-5%,13µM*,nt,nt,nt
Cc1cc(C(=O)CN2C(=O)NC(c3ccccc3)(c3ccccc3)C2=O)c(C)n1Cc1ccco1,23µM*,21%,?,-3,-7%,-12%
CC[C@H]1CN(S(=O)(=O)c2ccccc2)CC[C@H]1CC(=O)NC1CCCC1,nt,23%[176 µM],nt,nt,nt,nt
CCOc1ccc(CCNC(=O)c2ccc(CS(=O)Cc3ccc(Cl)cc3)o2)cc1 (stereo unspecified),?,-9%,16µM*,-8,-11%,-4%
C[S+](=O)([O-])c1cccc(-c2nccc3c(=O)cc(N4CCOCC4)oc23)c1,nt,56µM*,nt,nt,nt,nt
COCCNC(=O)C[C@@H]1C[C@@H](C(C)C)[C@H](CNC(=O)C2CC2)C=C1C,nt,38%[176 µM],nt,nt,nt,nt
CC(c1nc2ccccc2[nH]1)n1c(-c2ccncc2)nc2ccccc21 (stereo unspecified),-7%,7%,-11%,13,21%,24%
CCOC(=O)c1c(CSc2ccccc2)oc2ccc(O)cc12,21µM*,?,?,4,-15%,-19%
CCCc1cc(=O)[nH]c(SCc2nnc(-c3ccc(OCC)cc3)o2)n1,nt,19%,nt,nt,nt,nt
CCc1nc2ccc(C(=O)NCCc3ccccn3)cn2c1N(C)Cc1nccs1,16µM*,6%,?,-11,6%,5%
COc1cc(C2NCC(c3ccc(Cl)cc3Cl)c3c2[nH]c2ccccc32)cc(OC)c1OC (stereo unspecified),18µM*,28µM*,?,-66*,15µM*,18µM*

# Source: PubChem BioAssay (National Center for Advancing Translational Sciences (NCATS))
